aSyn 5UTR act – Activators working through SNCA 5'UTR binding (MLPCN). alpha-synuclein 5'UTR reporter, activators screen. activity score, % (tested at 7.5 µM), hits read low. AID 1814. 7.1% of 300,000 active; in the data active = activity score below about -60%
Numbers without * were called inactive. A selection follows.

SMILES	aSyn 5UTR act
O=C(Nc1ccccc1C(F)(F)F)c1cc2ncc(CCCl)cn2n1	-81*
Cc1ccc(-n2nc3c(n2)/C(=N/O)CC/C3=N\O)cc1	-89*
Cc1ccc(C(=O)NNC(=O)CCCN2C(=O)/C(=C/c3ccccc3Cl)SC2=S)cc1	69
COc1cccc(NC(=O)c2sc3nc4n(c(=O)c3c2C)CCC4)c1	-113*
O=C1c2ccccc2CN1c1ccccc1	-107*
COc1ccc(NC(=O)Nc2ccc3nonc3c2)cc1	-150*
O=C(Nc1ccc(-c2cnco2)cc1)c1ccc(F)cc1F	-146*
Cc1cc(N2CCOCC2)nc2ccc(NC(=O)CCC(=O)N3CCCCC3)cc12	-90*
Cc1cc(C)cc(NC(=S)Nc2ccccn2)c1	-105*
COC(=O)c1sccc1-c1ccc(/C=N/OC(=O)c2ccccc2)o1	-69*
C/C(CC(C)(C)C1CCCCC1)=N\NC(N)=S	-76*
Cc1ccc(CSc2nccc(-c3c(C)nc4ccccn34)n2)cc1	-70*
Cc1ccccc1NC(=O)c1ccc2c(c1)OCCO2	-157*
COc1cccc(N2CCN(C(=O)c3ccc(CS(=O)c4ccccc4C)o3)CC2)c1 (configuration not stated)	108
C=CCN1C=CC(=C/C=C(/C#N)C(=O)OCC)C=C1	-138*
Cc1ccc(C(=O)Nc2ccc(N3CCOCC3)nc2)cc1	-71*
CNc1oc(-c2ccccc2)nc1C#N	-62*
CCOc1ccc(N=c2scc(-c3ccccc3)n2CCO)cc1	-104*
Cc1ccc(-c2cn3c(n2)SCC3)cc1	-144*
O=C(Nc1ccccc1)Nc1scc2c1c(=O)oc1ccccc12	-123*
CC(=O)Nc1ccc(-c2csc(Nc3ncccn3)n2)cc1	-89*
Cc1ccc(-c2nc3cc(C)ccc3o2)cc1	73
CCN(CCn1cccn1)C(=O)c1cc(COc2ccccc2SC)on1	-90*
COCCCNc1oc(/C=C/c2ccccc2)nc1C#N	-114*
COc1ccc(C2=NN(C(=O)CN3CCOCC3)C(c3nc4ccccc4[nH]3)C2)cc1 (configuration not stated)	-72*
SMILES	aSyn 5UTR act
Cc1onc(NC(=O)c2ccc(Cl)cc2Cl)c1Br	-145*
CC(=O)c1ccc(OCc2ccccc2)c(C)c1O	-108*
COc1cc(/C=C/C(=O)c2ccc(O)cc2)ccc1OCC#N	-134*
COCCCNC(=O)c1ccc(N2CCCC2)c(NS(=O)(=O)c2ccc(C)cc2)c1	-73*
Cc1ccnc(NCc2cc(C)ccc2O)c1	-69*
CCC(C)c1ccc(NC(=O)c2cccnc2)cc1 (configuration not stated)	-269*
CCCn1cnc2cc(NCc3cccc(OC)c3)ccc21	-141*
CCOc1ccccc1C(=O)N[C@H](C(=O)Nc1nc2c(s1)CCCC2)C(C)C	-87*
CCc1noc(C)c1C(=O)Nc1nc2ccc(F)cc2s1	-139*
COc1ccccc1NC(=O)c1cc2ccc(O)cc2o/c1=N\O	-97*
C(=C\c1ccccn1)/c1ccccn1	-115*
O=C1c2ccsc2SCCN1Cc1ccccc1	-65*
CCOc1cc(/C=N\NC(N)=O)cc(Br)c1OC(C)C	62
Cc1ccccc1NC(=O)OCc1ccccc1	-84*
N/C(=N\OC(=O)c1cc([N+](=O)[O-])ccc1Cl)c1ccccn1	-82*
COc1ccc(NC(=O)CSc2nc(N)c(C(=O)Nc3ccc(N(C)C)cc3)s2)cc1	-66*
Cc1nc(N)sc1C(=O)N/N=C/c1c[nH]c2ccccc12	-79*
Cc1cc(C(=O)COC(=O)c2ccccc2O)c(C)n1Cc1cccs1	93
c1ccc2c(c1)nnn2-c1ncnc2sccc12	-147*
O=C1CCCC1C(=O)Nc1ccc2ccccc2c1 (configuration not stated)	-121*
Cc1nc2c(C(=O)N3CCCCC3)cnn2c(C)c1Cc1ccccc1F	-117*
CCOC(=O)CSc1nc2ccccc2c(=O)n1NC(=O)c1ccccc1	-66*
Cc1ccc(NC(=O)Nc2ccc([N+](=O)[O-])cc2)nc1	-113*
O=C(NCCSc1ccccn1)c1ccc(Cl)cc1Cl	-93*
Cc1ccc(NC(=O)c2cnn(-c3ccccc3)c2C)c(C)c1	-212*
SMILES	aSyn 5UTR act
CCCOc1ccc(/C=N/Nc2ccccc2[N+](=O)[O-])c(OCCC)c1	-133*
C/C(=N\OC(=O)NC1CCCCC1)c1sc(-c2ccccc2)nc1C	-115*
CCOc1ccc(C(=O)Nc2nnn(CC)n2)cc1	-86*
O=C(Nc1ccccc1)c1ccc(-c2ccc(F)cc2)s1	-206*
CCC(=O)N1CCc2nc(-c3ccccc3)sc2C1	-179*
O=C(C[n+]1cn(C(F)F)c2ccccc21)c1ccc(OC(F)F)cc1	-129*
CCOC(=O)c1sc(=NC(=O)c2ccc(C)cc2)n(C)c1C	-196*
N#Cc1ccc(-c2cn3c(n2)SCC3)cc1	-144*
CCS(=O)(=O)Nc1cccc(-c2nc3cccnc3s2)c1	-62*
CCOc1ccc(-c2nnc(-c3ccco3)o2)cc1OCC	-76*
CCC(C)c1ccc(OCC(=O)Nc2ccc(Cl)cn2)cc1 (configuration not stated)	-72*
Brc1csc(/C=N/Nc2nc3ccccc3s2)c1	-275*
COc1ccc(-c2csc(N3CCC(c4ccccc4)C3)n2)cc1 (configuration not stated)	-114*
O=C(Nc1ccc(F)cc1)c1nc(S(=O)(=O)Cc2ccccc2)ncc1Cl	67
CSc1ccccc1C(=O)Nc1nc2ccccc2c(=O)[nH]1	-122*
C=CCc1c(C)nc(-c2ccccc2)nc1N/N=C/c1ccncc1	-95*
CSc1ccccc1C(=O)Nc1nc2ccccc2[nH]1	-133*
O=C(O)CC1=C(Nc2ccccc2)C(=O)N(c2ccccc2)C1c1ccc(F)cc1 (configuration not stated)	-83*
CCSc1nnc2ccc(-c3ccc(OC)c(OC)c3)nn12	62
CCOC(=O)c1ccc(NC(=O)C2CC3CCC2C3)cc1 (configuration not stated)	-128*
N#C/C(=C(/O)c1ccc(F)cc1)c1nc2ccccc2s1	-136*
O=C(NC(=O)c1ccccc1)Nc1ccc(-c2cnco2)cc1	-143*
O=C(Cc1ccccc1)Nc1ccc(NC(=O)c2ccco2)nc1	-149*
O=C(Oc1ccc(F)cc1C(=O)/C=C/c1cccs1)c1cccc([N+](=O)[O-])c1	-87*
CC(C)(C)CC(=O)Nc1ccc(-c2cn3cccnc3n2)cc1	-80*
SMILES	aSyn 5UTR act
CC(=O)c1c(C)[nH]c(C(=O)NCCC2=CCCCC2)c1C	-156*
Cn1c(C(=O)NC2CCCCC2)cc2sccc21	-147*
O=C(N/N=C/c1cc(Br)cs1)c1ccc2c(c1)OCCO2	-344*
O=C(Nc1ccc(Br)cc1)c1cnccn1	-94*
CCc1ccc(O)c(N=Cc2cccc(C)c2O)c1	-131*
Cc1c(C(=O)C(=O)N2c3ccc(F)cc3CCC2C)c2ccccc2n1C (configuration not stated)	62
O=C(NCc1cccnc1)c1cc(-c2ccccc2)on1	-89*
Cc1ccc(-c2ccc(/C=C3\SC(N4CCOCC4)=NC3=O)o2)cc1	-72*
Cc1ccc(-c2onc3ccc(C(=O)O)cc23)cc1	-200*

High-throughput results: PubChem, Broad Institute
